Source: PubChem BioAssay (NCATS)
Inconclusive results are not listed. For some of these results: Entries with a potency or affinity are not part of this list. Calls of active or inactive are those of the source. Unless noted, no rule for the calls is given here.

Columns and labels:
[1] = Ebola virus entry assay, green fluorescence channel
[2] = Ebola virus entry assay, blue channel fluorescence
[3] = Ebola virus entry assay, ratio channel
[4] = Ebola virus entry assay, reporter ratio channel; Channel type: primary
[5] = qHTS assay for measurement of the activity of small molecule inhibitors on Zika virus induced Caspase-3 activity in human iPSC derived neural progenitor cells (hNPCs) (AID 1224857; active = well fitted curve in the direction sought with a large enough effect; an effect the other way counts as inactive or inconclusive; also: % of control where 0% means no effect; nearly all actives have a fitted effect of over 65% in size); conditions: hNPCs ZIKV-induced caspase-3/7, Caspase-Glo luminescence, 6 h; series mostly up to 45.7 µM
How it was run: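 Percent inhibition of virus-induced caspase-3/7 luminescence (Caspase-Glo), scaled between uninfected cells and Zika-infected cells. hNPCs received compound 1 hr before ZIKV at 2 FFU/cell, with 6 hours infection at 37 C.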

[6] = qHTS assay for measurement of the activity of small molecule inhibitors on Zika virus induced Caspase-3 activity in human astrocytoma cells (AID 1224859; active = well fitted curve in the direction sought with a large enough effect; an effect the other way counts as inactive or inconclusive;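 also: plate controls were ZIKV-infected untreated cells for no effect and uninfected cells for full effect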); conditions: SNB-19 ZIKV-induced caspase-3/7, luminescence, 6 h; series mostly up to 45.7 µM
How it was run: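 Luminescent caspase-3/7 read-out (30 min reagent, room temperature) in human SNB-19 cells infected 6 h with ZIKV (2 FFU/cell) after 1 h compound pre-incubation; Data were normalised to uninfected and infected wells.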

[7] = Ebola virus entry assay, green channel fluorescence
[8] = Ebola virus entry assay, blue channel (ratio component)
[9] = Immunotoxin (HA22) sensitization/mitigation study. Vehicle arm (PBS) (AID 1159510); conditions: cancer cells viability with PBS vehicle (HA22 study); series mostly up to 46.1 µM; also: potency is read from the fitted curve at half-maximal effect
[10] = Immunotoxin (SS1P) sensitization/mitigation study. Vehicle arm (DMEM) (AID 1159513); conditions: cell viability with vehicle (DMEM); series mostly up to 46.1 µM
[11] = qHTS profiling for inhibitors of Plasmodium falciparum (DD2) proliferation (AID 743323); conditions: lower = more inhibition; at 28.7 µM (top of the series)
How it was run: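 SYBR Green fluorescence (ex 485, em 535 nm) of lysed cultures gives parasite DNA content; wells normalized to artemisinin (0.29 uM) and DMSO controls. Infected red cells: 0.3% parasitemia, 2.5% hematocrit, 72 h, 37 C.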

[12] = qHTS profiling for inhibitors of Plasmodium falciparum (HB3) proliferation (AID 743324; active = well fitted curve in the direction sought with a large enough effect; an effect the other way counts as inactive or inconclusive;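 also: 100% = DMSO vehicle wells and 0% = artemisinin-treated control wells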); conditions: Plasmodium falciparum HB3 blood-stage proliferation; at 28.7 µM (top of the series)
How it was run: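 P. falciparum HB3 grown in erythrocytes (0.3% parasitemia, 2.5% hematocrit final) with compound for 72 h at 37 C, 5% CO2. Parasite DNA detected by SYBR Green after saponin/triton lysis overnight; normalized to 0.29 uM artemisinin and DMSO.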

[13] = qHTS profiling of the MIPE4 collection as inhibitors of Plasmodium falciparum (3D7) proliferation (AID 743344);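 also: scaled between DMSO vehicle wells and 0.29 µM artemisinin as full inhibition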; conditions: P. falciparum 3D7 in erythrocytes, SYBR Green DNA fluorescence, 72 h; at 28.5 µM (top of the series)
How it was run: (§1)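 Erythrocytes infected with P. falciparum (0.3% parasitemia, 2.5% hematocrit) incubated with compounds 72 h at 37 C, 5% CO2. Lysis with saponin/Triton buffer containing SYBR Green I, overnight at room temperature in the dark; DNA fluorescence (485/535 nm) normalised to 0.29 uM artemisinin and DMSO.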

[14] = qHTS profiling of the MIPE4 collection as inhibitors of Plasmodium falciparum (DD2) proliferation (AID 743345); conditions: P. falciparum Dd2 in erythrocytes, SYBR Green DNA, 72 h; at 28.5 µM (top of the series)
How it was run: as §1

[15] = qHTS profiling of the MIPE4 collection as inhibitors of Plasmodium falciparum (DD2) proliferation (Rep 2) (AID 743346); conditions: P. falciparum Dd2 in erythrocytes, SYBR Green DNA, 72 h; at 28.5 µM (top of the series)
How it was run: as §1

[16] = qHTS profiling of the MIPE4 collection as inhibitors of Plasmodium falciparum (HB3) proliferation (AID 743347);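 also: plate controls were DMSO vehicle wells for no effect and artemisinin wells for full effect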; conditions: P. falciparum HB3 in erythrocytes, SYBR Green DNA, 72 h; at 28.5 µM (top of the series)
How it was run: as §1

[17] = High-throughput drug toxicity screening in the BPDCN cell line Gen2.2 (AID 1224824); conditions: Gen2.2 BPDCN cells; at 45.8 µM (top of the series);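 also: cells exposed to compounds for 48 h before reading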
How it was run: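 Gen2.2 cells (500/well) in phenol red-free RPMI with 10% FBS were exposed to compounds for 48 h at 37 °C, 5% CO2. Viability was read by CellTiter-Glo luminescence and normalized to DMSO (100%) and 9.2 uM bortezomib (0%).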

[18] = High-throughput drug toxicity screening in the BPDCN cell line Cal-1 (AID 1224825); conditions: Cal-1 BPDCN cell viability, qHTS; at 45.8 µM (top of the series)
How it was run: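 Cal-1 cells, 500 per well in phenol-red-free RPMI with 10% FBS, exposed to compounds for 48 hours at 37C, 5% CO2. Viability read by CellTiter-Glo luminescence; percent activity normalized to DMSO (100%) and 9.2 uM bortezomib final (0%).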

[19] = qHTS Screen of the MIPE 4.0 Collection Against Ewings Sarcoma (RDES) (AID 1259252; active = well fitted curve in the direction sought with a large enough effect; an effect the other way counts as inactive or inconclusive;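 also: 100% = DMSO-treated cells and 0% = medium-only wells without cells; nearly all actives have a fitted effect of over 35% in size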); conditions: RD-ES Ewing sarcoma viability, CellTiter-Glo, 48 h; series mostly up to 45.8 µM
How it was run: (§2)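 Dose series incubated 48 h with cells in RPMI plus 5% FBS, glutamine and penicillin/streptomycin; cell viability then quantified via CellTiter-Glo.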

[20] = qHTS Screen of the MIPE 4.0 Collection Against Ewings Sarcoma (TC71) (AID 1259253; active = well fitted curve in the direction sought with a large enough effect; an effect the other way counts as inactive or inconclusive;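 also: 100% = DMSO-treated cells and 0% = medium-only wells without cells; nearly all actives have a fitted effect of over 40% in size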); conditions: TC71 Ewing sarcoma viability, CellTiter-Glo, 48 h; series mostly up to 45.8 µM
How it was run: as §2
For efficacy in this document: 0% is about no effect.

O=C1CN2CCOC2(c2ccccc2Cl)c2cc(Cl)ccc2N1 (stereo not drawn)
inactive: efficacy [1] 46.2% | outcome [2] | outcome [3] | outcome [4] | Potency [5] | outcome [6]

NC(=O)OCCCc1ccccc1
inactive: efficacy [1] 24.7% | outcome [2] | outcome [7] | outcome [4] | outcome [8] | Potency [5] | outcome [6]

NC(=O)c1ncn([C@@H]2O[C@H](CO)[C@@H](O)[C@H]2O)c1N
inactive: efficacy [1] -19.4% | outcome [2] | outcome [7] | outcome [4] | outcome [8] | Potency [9] | outcome [10]

COP(=O)(OC)C(O)C(Cl)(Cl)Cl (stereo not drawn)
inactive: efficacy [1] -51.3% | outcome [2] | outcome [4] | outcome [8] | Potency [5] | outcome [6]

Cc1ccc(N=CN(C)C=Nc2ccc(C)cc2C)c(C)c1
inactive: efficacy [1] -16% | outcome [2] | outcome [7] | outcome [4] | outcome [8] | Potency [5] | outcome [6]

Oc1ccc([C@H]2CNCc3c2ccc(O)c3O)cc1O
active: AC50 [2] 14.1 µM | AC50 [3] 14.1 µM | AC50 [4] 14.1 µM
inactive: efficacy [1] 69.3% | outcome [6]

CC(C)(O)C(Cl)(Cl)Cl
inactive: efficacy [1] -12.3% | outcome [2] | outcome [7] | outcome [4] | outcome [8] | Potency [5] | outcome [6]

C[C@]12CCC(=O)C=C1CC[C@@H]1[C@@H]2[C@@H](O)C[C@@]2(C)[C@H]1CC[C@]2(O)C(=O)CO
active: Potency [9] 0.296 µM
inactive: efficacy [1] 14.5% | outcome [2] | outcome [7] | outcome [4] | outcome [8] | outcome [10]

NC(=O)CN1CCCC1=O
inactive: efficacy [1] 23.9% | outcome [2] | outcome [7] | outcome [4] | outcome [8] | Potency [5] | outcome [6]

OC[C@@H](O)[C@H](O)[C@H](O)[C@@H](O)CO
inactive: efficacy [1] -17.3% | outcome [2] | outcome [7] | outcome [4] | outcome [8]

COc1cc(CC(C)N)c(OC)cc1Br (stereo not drawn)
active: AC50 [2] 31.6 µM | AC50 [4] 39.8 µM
inactive: efficacy [1] 80.6% | outcome [3] | Potency [5] | outcome [6]

COCC(=O)N(c1c(C)cccc1C)C(C)C(=O)OC (stereo not drawn)
inactive: efficacy [1] -46.6% | outcome [2] | outcome [7] | outcome [4] | outcome [8] | Potency [5] | outcome [6]

O=C(O)c1nn(Cc2ccc(Cl)cc2Cl)c2ccccc12
inactive: efficacy [1] 44.2% | outcome [2] | outcome [7] | outcome [4] | outcome [8] | Potency [9] | outcome [10] | Potency [5] | outcome [6] | Potency [19] | Potency [20]
75.4%: parasite growth, % of DMSO control [13]
95.1%: viability (% of control) [18]
101%: parasite growth, % of control (lower = inhibition) [15]
104%: remaining proliferation (% of control), lower = more inhibition [12]
60.1%: activity, percent of control [11]
99.8%: parasite growth remaining, % of DMSO control (lower = more inhibition) [14]
81.1%: growth, % of control [16]
98.4%: cell viability, % of control (lower = more cytotoxic) [17]

CCCC[N+]1(C)[C@@H]2CC(OC(=O)[C@H](CO)c3ccccc3)C[C@H]1[C@@H]1O[C@@H]12 (stereo partly drawn)
inactive: efficacy [1] -24.1% | outcome [2] | outcome [7] | outcome [4] | outcome [8] | Potency [5] | outcome [6]

COc1ccc(C(=O)N2CCCC2=O)cc1
inactive: efficacy [1] -13.7% | outcome [2] | outcome [7] | outcome [4] | outcome [8] | Potency [5] | outcome [6] | Potency [20]
103%: growth, % of control [16]
90.2%: parasite growth, % of DMSO control [13]
19.7%: parasite growth remaining, % of DMSO control (lower = more inhibition) [14]
46.4%: cell viability, % of control (lower = more cytotoxic) [17]
128%: parasite growth, % of control (lower = inhibition) [15]
41.6%: viability (% of control) [18]

C[C@H](N)[C@H](O)c1ccc(O)c(O)c1
inactive: efficacy [1] 56.6% | outcome [6]
active: AC50 [2] 5.62 µM | AC50 [3] 4.47 µM | AC50 [4] 4.47 µM

CCC(OC(C)=O)C(CC(C)NC)(c1ccccc1)c1ccccc1 (stereo not drawn)
inactive: efficacy [1] -236% | Potency [5] | outcome [6]
active: AC50 [2] 3.98 µM | AC50 [3] 2.51 µM | AC50 [4] 2.51 µM

COC(=O)C1=CCCN(C)C1
75.8%: parasite growth, % of DMSO control [13]
129%: viability (% of control) [18]
93%: growth, % of control [16]
47.2%: parasite growth, % of control (lower = inhibition) [15]
166%: cell viability, % of control (lower = more cytotoxic) [17]
98.7%: parasite growth remaining, % of DMSO control (lower = more inhibition) [14]
inactive: efficacy [1] 26.3% | outcome [2] | outcome [7] | outcome [4] | outcome [8] | Potency [5] | outcome [6] | Potency [20]

CN1C(=O)[C@@H](NC(=O)c2cc3ccccc3[nH]2)N=C(c2ccccc2)c2ccccc21
inactive: efficacy [1] -160% | outcome [3] | outcome [4] | Potency [5] | outcome [6]
active: AC50 [2] 39.8 µM
